Laboratory results: the supplement of paper PMC6555819

Assays:
Test in all cases: PBM binding z-score (relative to random genomic background probes); higher = stronger binding; sequences stand for … in GC…GCGATTGACAGCGTAGAATGAAGG
[1] = test system: PPARg:RXRa DBDmut IVT, anti-RXR (DBD mutation: RXRa K156A/R161A, NR concentration 270 nM, RXRa partner concentration 90 nM)
Outline: (§1)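 Custom Agilent 4×180K protein-binding microarrays carried double-stranded probes, each with a 34-nt variable region. These regions held direct-repeat seeds, single-nucleotide variants, half-site ablations and random human genomic background sequences. Ligand-free nuclear receptor dimers were incubated on the arrays for 1 h, antibodies against each partner (one per run) detected binding, and scanned fluorescence was regression-normalized. Binding z-scores take the random background probes as reference.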

[2] = test system: PPARg:RXRa IVT, anti-PPARg (NR concentration 270 nM, RXRa partner concentration 90 nM)
Outline: as §1

[3] = test system: PPARg DBDmut:RXRa IVT, anti-PPARg (DBD mutation: PPARg1 K132A/R137A, NR concentration 270 nM, RXRa partner concentration 90 nM)
Outline: as §1

[4] = test system: PPARg DBDmut IVT, anti-PPARg (DBD mutation: PPARg1 K132A/R137A, NR concentration 270 nM)
Outline: as §1

[5] = test system: PPARg homodimer (NR concentration 180 nM)
Outline: as §1

[6] = test system: PXR:RXRa (NR concentration 270 nM, RXRa partner concentration 90 nM)
Outline: as §1

[7] = test system: PXR homodimer (NR concentration 270 nM)
Outline: as §1

[8] = test system: RARa:RXR (NR concentration 270 nM, RXRa partner concentration 90 nM)
Outline: as §1

[9] = test system: RARa homodimer (NR concentration 270 nM)
Outline: as §1

[10] = test system: RARb:RXRa (NR concentration 270 nM, RXRa partner concentration 90 nM)
Outline: as §1

[11] = test system: RARb homodimer (NR concentration 270 nM)
Outline: as §1

[12] = test system: RARg:RXRa (NR concentration 270 nM, RXRa partner concentration 90 nM)
Outline: as §1

[13] = test system: RARg homodimer (NR concentration 270 nM)
Outline: as §1

[14] = test system: RXRa DBDmut IVT, anti-RXR (DBD mutation: RXRa K156A/R161A, NR concentration 90 nM)
Outline: as §1

[15] = test system: RXRa homodimer (NR concentration 180 nM)
Outline: as §1

[16] = test system: THRa:RXRa (NR concentration 90 nM, RXRa partner concentration 90 nM)
Outline: as §1

[17] = test system: THRa homodimer (NR concentration 90 nM)
Outline: as §1

[18] = test system: VDR homodimer (NR concentration 270 nM)
Outline: as §1

Row | Sequence | PBM binding z-score [1] | PBM binding z-score [2] | PBM binding z-score [3] | PBM binding z-score [4] | PBM binding z-score [5] | PBM binding z-score [6] | PBM binding z-score [7] | PBM binding z-score [8] | PBM binding z-score [9] | PBM binding z-score [10] | PBM binding z-score [11] | PBM binding z-score [12] | PBM binding z-score [13] | PBM binding z-score [14] | PBM binding z-score [15] | PBM binding z-score [16] | PBM binding z-score [17] | PBM binding z-score [18]
1 | CTCGAAGGGTCGGTTGAGGTGAGTATACGGATAA | -0.575 | 0.478 | -0.346 | 0.307 | 0.548 | 1.86 | 0.399 | 1.32 | -0.148 | 1.88 | 1.41 | 1.55 | 1.56 | 0.489 | 1.17 | 4.74 | 1.49 | 0.596
2 | ACCGAAAGGTCGACGAGGTGAGTATACACCGTTT | 1.08 | 2.03 | 0.47 | 0.38 | 1.27 | 2.93 | 0.279 | 3.29 | 0.4 | 4.19 | 3.18 | 4.28 | 4.13 | 1.58 | 4.27 | 3.61 | 0.645 | 1.01
3 | CATCGGAGGACAACAGGAGGTCAGAGCTGCCAGA | 0.575 | 1.3 | -0.47 | -0.762 | 1.51 | 2.23 | 0.834 | 2.69 | 0.396 | 3.08 | 3.62 | 3.59 | 3.48 | 0.373 | 2.29 | 3.01 | 1.31 | 1.1
4 | ACAGACAGGTAATGAAGGTAACTCAGGCTATCAT | -0.129 | 0.574 | 0.213 | 0.735 | 0.348 | 0.147 | 0.218 | 0.263 | 0.161 | 0.169 | 0.185 | 0.351 | 0.385 | -0.156 | 0.59 | 1.14 | 0.263 | -0.0776
5 | TCTTGTAGATCAAAGGTTAAGAAAGCCGAAGCCT | 2.11 | 3.55 | 0.0229 | 0.863 | 1.18 | 2.02 | -0.0145 | 3.24 | 0.581 | 1.85 | 1.36 | 1.68 | 0.776 | 0.652 | 3.27 | 1.27 | -0.357 | -0.0957
6 | TCTCAGAGGACACGAAGGTCAGAGCTTTCCAGAG | 1.91 | 1.5 | -0.856 | -1.02 | 1.11 | 2.05 | 0.954 | 2.02 | -0.195 | 3.78 | 3.88 | 3.73 | 4.66 | 1.38 | 1.97 | 2.79 | 0.738 | 1.62
7 | TCAGACAGGTGAAGTTAACTCAGGTACGCAGTCG | 2.34 | 0.646 | 0.282 | -0.426 | 0.226 | 0.543 | 0.31 | 0.876 | 0.495 | 1.03 | 0.596 | 0.588 | 0.629 | 1.33 | 0.838 | 1.55 | 0.285 | 0.404
8 | CGAACGAGCGCATGAGTTGATAGCAAATGCCGAT | -0.785 | -0.827 | -0.939 | -1.33 | -2.16 | -0.509 | -0.275 | -0.304 | -0.678 | -1.03 | -0.651 | -0.0221 | -0.247 | 0.162 | -0.236 | -0.516 | -0.891 | -0.0717
9 | TCATATAGGTAATACAGGTGAATGTCGGCATCTA | 4.3 | 3.5 | 1.54 | 1.28 | 1.27 | 0.727 | 0.579 | 1.2 | 1.94 | 0.634 | 0.689 | 0.761 | 0.652 | 1.69 | 1.24 | 0.991 | 0.573 | -0.00173
10 | TGAATGTGGTTAAAGATCAGGGAACGTGGCGTCG | -0.308 | 0.475 | 0.142 | 1.06 | 0.818 | -0.282 | -0.00828 | -0.185 | 0.484 | -0.112 | -0.107 | 0.0115 | -0.196 | -0.526 | 0.126 | -0.141 | -0.0512 | -0.00679
11 | TCATATAGGTAATACAGGTCAAAGTCGGCATCTA | 4.69 | 4.55 | 2.09 | 2.09 | 2.8 | 3.34 | 1.5 | 3.94 | 2.09 | 2.49 | 3.29 | 2.91 | 2.37 | 2.04 | 3.63 | 2.71 | 1.24 | 2.13
12 | CTCGAAAGGTCGGTTGAGATGAGTATACGGATAA | -0.21 | 0.247 | 0.456 | 0.37 | 0.803 | 1.01 | 0.26 | 1.37 | 0.533 | 2.86 | 1.74 | 2.2 | 2.5 | 0.887 | 2.01 | 1.72 | -0.23 | 0.738
13 | TCTCTTAGTTGAAGGGCAACCGACGAGTCCGTTT | 2.62 | 0.645 | 0.259 | 0.537 | 0.739 | 0.86 | 0.261 | 0.472 | 0.622 | 1.63 | 1.22 | 0.587 | 0.371 | 1.52 | 0.71 | 0.283 | 0.0407 | 1.24
14 | GGAATGAGGGCAAAGTTGATAGCATCTGTCGACG | 5.52 | 4.71 | 1.48 | 0.0505 | 0.811 | 1.43 | 0.53 | 1.95 | 0.171 | 2.36 | 1.42 | 2.19 | 1.83 | 2.73 | 2.31 | 1.89 | 0.391 | 1.75
